Data: paper PMC4336329 (PLoS ONE, 2015)
The campaign covered roughly 310,000 compounds. About 14,000 (4.5%) showed an effect of 50% or more. Effects have a minus sign here. Shown is part of a subset that was picked to be rich in strong results.

target: human ether-à-go-go-related gene (hERG) potassium channel (human, UniProt Q12809); test: primary screen, population patch clamp on CHO cells stably expressing hERG; higher = less effect of the substance
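Also: peak tail current of the secondary pulse compared with the same well before compound.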

Chain of human ether-à-go-go-related gene (hERG) potassium channel (Q12809 whole entry, looked up): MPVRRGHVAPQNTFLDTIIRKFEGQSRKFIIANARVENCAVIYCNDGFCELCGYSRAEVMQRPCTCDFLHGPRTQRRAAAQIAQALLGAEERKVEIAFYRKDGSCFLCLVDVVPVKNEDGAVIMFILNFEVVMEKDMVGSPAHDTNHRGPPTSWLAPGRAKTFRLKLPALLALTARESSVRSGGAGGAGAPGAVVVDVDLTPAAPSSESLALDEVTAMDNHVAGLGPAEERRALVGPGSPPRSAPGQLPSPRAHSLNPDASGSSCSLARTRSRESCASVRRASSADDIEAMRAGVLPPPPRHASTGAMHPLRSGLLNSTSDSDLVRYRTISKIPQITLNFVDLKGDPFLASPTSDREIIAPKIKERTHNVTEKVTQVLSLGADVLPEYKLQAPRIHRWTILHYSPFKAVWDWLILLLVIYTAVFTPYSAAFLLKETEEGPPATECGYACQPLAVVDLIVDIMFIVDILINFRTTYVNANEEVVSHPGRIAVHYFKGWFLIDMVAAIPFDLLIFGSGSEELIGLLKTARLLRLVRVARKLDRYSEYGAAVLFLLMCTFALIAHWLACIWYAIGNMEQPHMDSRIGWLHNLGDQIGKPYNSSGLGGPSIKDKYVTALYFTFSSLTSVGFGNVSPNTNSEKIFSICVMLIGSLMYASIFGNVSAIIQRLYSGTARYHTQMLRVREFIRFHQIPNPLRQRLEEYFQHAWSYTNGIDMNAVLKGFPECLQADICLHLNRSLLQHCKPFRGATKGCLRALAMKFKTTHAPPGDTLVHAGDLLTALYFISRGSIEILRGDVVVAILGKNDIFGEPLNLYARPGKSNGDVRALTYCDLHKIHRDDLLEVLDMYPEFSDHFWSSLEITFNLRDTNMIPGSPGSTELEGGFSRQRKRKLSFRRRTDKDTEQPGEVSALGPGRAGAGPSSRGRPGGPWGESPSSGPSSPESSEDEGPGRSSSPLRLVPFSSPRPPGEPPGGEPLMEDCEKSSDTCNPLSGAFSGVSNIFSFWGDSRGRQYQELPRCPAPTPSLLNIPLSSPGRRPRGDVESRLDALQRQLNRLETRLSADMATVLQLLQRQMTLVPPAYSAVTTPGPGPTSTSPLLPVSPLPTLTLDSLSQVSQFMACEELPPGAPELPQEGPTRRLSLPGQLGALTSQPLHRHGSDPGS

SMILES	hERG current change (%, negative = inhibition) at 10uM
Cc1[nH]c2ccccc2c1/C=N/NC(=S)NC(C)C	12.1%
CCc1ccc(Nc2nc(N3CCOCC3)nc(N3CCOCC3)n2)cc1.Cl	8.6%
COc1ccc(N2CCN(C(=O)CCNS(=O)(=O)c3cccs3)CC2)cc1	-26%
COc1ccc(CCNCc2ccccc2F)cc1.O=C(O)C(=O)O	-22.8%
COCCn1c(-c2ccc(F)cc2)nc2oc3cc(OC)ccc3c(=O)c2c1=O	-19.6%
COc1ccc(N2CC(C(=O)N3CCN(C)CC3)CC2=O)cc1 (centres unmarked)	15.4%
O=C(N/C(=C\c1ccc([N+](=O)[O-])cc1)C(=O)N1CCCCC1)c1ccccc1	-76.9%
CCOc1ccc(C(=O)OCCN(CC)CC)cc1.Cl	-44.8%
O=C(Nc1cnn(Cc2ccccc2)c1)c1nc2ncccn2n1	6.14%
Cc1ccc(-n2c(-c3ccc(Br)cc3)c[n+]3c2CCc2ccc4cccnc4c2-3)cc1.[Br-]	-74.2%
O=C(NC(=S)Nc1ccc2ncccc2c1)c1ccccc1	2.36%
Cl.Fc1ccc(C(OCCN2CCN(CCCc3ccccc3)CC2)c2ccc(F)cc2)cc1	-77.4%
Cc1c(C(=O)NCCCN2CCOCC2)sc2nc(-c3ccccc3)cn12	-48.5%
CN1C(=O)c2ccccc2Sc2ccc(NC(=O)NC3CC3)cc21	-11%
CC1CC1C(=O)OCC(=O)Nc1cccc(S(=O)(=O)NC2=NCCCCC2)c1 (centres unmarked)	-7.64%
O=C(CN1CCN(S(=O)(=O)c2cc(Cl)ccc2Cl)CC1)c1ccc(O)c(O)c1	26.3%
O=C(CNC1CCCC1)Nc1ccc(S(=O)(=O)N2CCCCC2)cc1	-0.797%
COc1ccc(CCNC(=O)CSc2nnc(-c3ccccc3)c3ccccc23)cc1OC	-20%
Cc1ccc(C(=O)Nc2nnc(SCC(=O)N3CCCc4ccccc43)s2)cc1	7.27%
CCOC(=O)c1cnc(-c2ccccc2)nc1Oc1ccc(OC)cc1	14.2%
O/N=C/c1ccc(OCc2ccccc2F)c(Cl)c1	2.95%
CCOC(=O)N1CCC(N2C(=O)c3ccccc3C2Nc2ccc(S(=O)(=O)N(CC)CC)cc2)CC1 (centres unmarked)	-62.6%

SMILES	hERG current change (%, negative = inhibition) at 10uM
CCN(CC)CCCNC(=O)c1c(O)c2cc(F)cc3c2n(c1=O)C(C)CC3.Cl (centres unmarked)	-50.5%
COc1cccc(-n2nnnc2SCC(=O)NCCc2ccccc2)c1	-20.8%
CC1(C)Cc2c(cnn2-c2cccc(F)c2)C(NC(=O)c2ccc(=O)[nH]n2)C1 (centres unmarked)	-70.2%
NC(=O)CCCn1c(C(=O)c2cc(Cl)c(N)c(Cl)c2)c2ccc([N+](=O)[O-])cc2[n+]1[O-]	-30.9%
O=C(COC(=O)Cc1ccsc1)NCc1ccccc1	19.6%
Cc1ccc(CNC(=O)c2ccc(CS(=O)Cc3cccc(Cl)c3)o2)cc1 (centres unmarked)	-21.5%
CCC(=O)Nc1sc2c(c1C(N)=O)CCN(Cc1ccccc1)C2.Cl	-53.3%
COc1cc(C(=O)OC(C)CN2CCCCC2)cc(OC)c1OC.Cl (centres unmarked)	-4.43%
COc1cc2c(cc1OC)C(C)N(CCc1ccc(Cl)cc1)CC2.O=C(O)/C=C\C(=O)O (centres unmarked)	-70.2%
CCCCCCCCC[n+]1cccc2c3ccccc3ccc21.[Br-]	-84.8%
CCn1c(SC)nnc1C1CCN(CC(=O)Nc2ccccc2N2CCOCC2)CC1	-31%
O=S(=O)(Nc1nc2ccccc2nc1N1CCc2ccccc2C1)c1ccc(Cl)cc1	7.74%
Cn1c(=O)c2c(nc(NCc3ccco3)n2CC(O)CO)n(C)c1=O (centres unmarked)	22.1%
CCOc1ccccc1CN1C2CCC1CC(c1ccc(C)cc1)C2 (centres unmarked)	-60.9%
CCN(CC)Cc1c(O)ccc2c(=O)c(-c3ccccc3)coc12.Cl	-1.91%
Cc1nc2ccc(NC(=O)[C@@H](NC(=O)c3c(F)cccc3F)C(C)C)cc2s1	1.84%
CCOc1ccc(C(=O)NC(=S)NCc2cccnc2)cc1[N+](=O)[O-]	-2.86%
CCC(Oc1ccccc1)C(=O)NCCOC (centres unmarked)	-8.48%
O=C(c1ccc(Cn2cc(Cl)c([N+](=O)[O-])n2)cc1)N1CCN(Cc2ccccc2)CC1	-12.5%
CCCCCCc1cc2cc(C(=O)NC)c(=N)oc2cc1O	-7.38%
Cc1ccc(S(=O)(=O)N2CCOCC2)c2nsnc12	-3.38%
COc1ccccc1NS(=O)(=O)c1ccc(O)c(C(=O)OCC(=O)c2ccc(Cl)cc2Cl)c1	23.4%

SMILES	hERG current change (%, negative = inhibition) at 10uM
CCCC(c1nnnn1Cc1cccs1)N1CCN(c2nc3ccccc3s2)CC1 (centres unmarked)	-22.4%
CC(=C/c1ccccc1)/C=C1/SC(N2CCOCC2)=NC1=O	-20.1%
Cc1cccc(NC(=O)c2ccccc2NC(=O)Cc2ccccc2)c1C	4.93%
COc1ccccc1NCC(O)COc1ccc(C(C)(C)C)cc1.O=C(O)C(=O)O (centres unmarked)	6.79%
O=C(Nc1ccccn1)N1CCOCC1	15.1%
COc1ccc(/C=C2\SC(=S)N(Cc3cccnc3)C2=O)cc1C	-3.04%
COc1ccc(/C=N\NC(=O)c2ccc(F)cc2)cc1COc1ccccc1C(N)=O	-44.3%
O=C(NC1CCCc2ccccc21)c1cc(S(=O)(=O)N2CCOCC2)ccc1F (centres unmarked)	6.48%
O=[N+]([O-])c1ccc(S(=O)(=O)Nc2ccc(-c3ccc(N4CCCC4)nn3)cc2)cc1	-8.67%
CCOc1ccc(NC(=O)CN(C)S(=O)(=O)c2ccc(-c3ccc(=O)[nH]n3)s2)cc1	2.54%
Cc1nc2ccccc2c(=O)n1/N=C/c1ccccn1	-3.77%
O=C(CNC(=O)N1CC(=O)Nc2ccccc21)Nc1nccs1	12%
CCOC(=O)N1CC(=O)Nc2ccc(Br)cc2C1c1ccccc1 (centres unmarked)	-24.4%
Cc1cc(OCc2nc3ccccc3s2)ccc1N	-1.17%
Cc1cc(=O)[nH]c(Nc2ccc(Cl)cc2)n1	15%
COc1ccc(C(C)=O)cc1CN1C(=O)NC2(CCCCCC2)C1=O	-3.9%
Cc1cc(C)c(-c2cc(C)nc3ncnn23)c(C)c1	7.75%
Fc1ccccc1-c1csc(=Nc2cccnc2)n1CC1CCCO1 (centres unmarked)	-16.8%
COC(=O)c1ccccc1N1CCS(=O)(=O)CC1	18.3%
Clc1ccc(-[n+]2c(-c3cccc(Br)c3)[nH]c3nc4ccccc4nc32)cc1	13.5%
O=C(Nc1ccnn1C1CCN(Cc2cccc(OCCO)c2)CC1)c1cccc(F)c1	-12.3%
COc1ccc(N2CCN(CC(O)c3c[nH]c4ccc(OC)cc34)CC2C)cc1 (centres unmarked)	-68.1%

SMILES	hERG current change (%, negative = inhibition) at 10uM
O=[N+]([O-])c1ccc2c(c1Nc1ccccc1Cl)=NC1(CCCCC1)N=2	3.29%
Cc1cccc(-c2cc3nc4c(c(N5CCC6(CC5)OCCO6)n3n2)CCCC4)c1	10.2%
CCN1CCN(c2ncnc3c2c(-c2ccccc2)cn3-c2ccc(F)cc2)CC1	-74.5%
COC(=O)/C(=C/c1ccc(F)cc1)NC(C)=O	-0.211%
CCc1ccc(OCC(=O)NNC(=O)c2c(CC)noc2C)cc1	10.8%
Cc1c[n+](CC(=O)c2ccccc2)cs1.[Br-]	22%
Cc1cc(N2CCN(Cc3cn(C)nc3-c3cccc(Cl)c3)CC2)cc(C)n1	-65%
CCC(NC(=O)Nc1ncccc1C)(C(F)(F)F)C(F)(F)F	-3.33%
CCn1c(-c2ccc(Cl)cc2)n[nH]c1=S	13.2%
Cc1ccc(C(=O)N/C(=C\c2cccs2)C(=O)NCCc2ccccn2)cc1C	-1.92%
COc1ccc(CCN2CC(C(=O)O)CC2=O)cc1OC (centres unmarked)	0.984%
COc1cc2c(cc1OC)C(C)N(CCN1C(=O)c3ccccc3C1=O)CC2 (centres unmarked)	17.5%
O=C(COC(=O)/C=C/c1ccc(OC(F)F)cc1)NCCN1C(=O)CSC1=O	-60.8%
Cc1ccc(S(=O)(=O)Nc2ccc(-n3c(C)nc4ccccc4c3=O)cc2)cc1	-49.4%
N#CCCn1cc(C(=O)Nc2ccc([N+](=O)[O-])cc2)c(-c2ccc3c(c2)OCCO3)n1	-72.8%
O=C1CCCN1c1ccc(S(=O)(=O)N2CCN(c3ccccc3)CC2)cc1	16.3%
Cc1cc(C)c[n+](CC(=O)c2ccccc2)c1.[Br-]	22.8%
O=c1cc(Nc2ccc3c(c2)OCCO3)[nH]c(=O)n1-c1ccc(Cl)cc1	-0.327%
O=C(c1ccc2ccccc2n1)N1CCN(c2ccccc2Cl)CC1	-64.8%
Cc1ccccc1OC(=O)Cn1c(C(F)(F)F)nc2ccccc21	3.95%
